# Data published in ChEMBL document CHEMBL3988442, “University of Dundee, Small-Polar-MMV Screening Library” (2021).
# For some assays here: Entries with a potency or affinity are not part of this list.
# Legend:
# Design in all cases: scale not given: direction of the effect not stated beside the values
# [1] = biological target: Protein translocase subunit SecA (Escherichia coli (strain K12)) (UniProt P10408); test: Assay to Identify E. coli SecA ATPase Inhibitors; format: functional; conditions: 30 µM
# [2] = biological target: T1, Ubiquitin-activating enzyme e1, putative (Leishmania donovani (strain BPK282A1)) (UniProt E9BSI1); test: Leishmania donovani Ubiquitin Activating Enzyme (LdE1); format: functional; conditions: 30 µM
# T1 sequence (whole entry): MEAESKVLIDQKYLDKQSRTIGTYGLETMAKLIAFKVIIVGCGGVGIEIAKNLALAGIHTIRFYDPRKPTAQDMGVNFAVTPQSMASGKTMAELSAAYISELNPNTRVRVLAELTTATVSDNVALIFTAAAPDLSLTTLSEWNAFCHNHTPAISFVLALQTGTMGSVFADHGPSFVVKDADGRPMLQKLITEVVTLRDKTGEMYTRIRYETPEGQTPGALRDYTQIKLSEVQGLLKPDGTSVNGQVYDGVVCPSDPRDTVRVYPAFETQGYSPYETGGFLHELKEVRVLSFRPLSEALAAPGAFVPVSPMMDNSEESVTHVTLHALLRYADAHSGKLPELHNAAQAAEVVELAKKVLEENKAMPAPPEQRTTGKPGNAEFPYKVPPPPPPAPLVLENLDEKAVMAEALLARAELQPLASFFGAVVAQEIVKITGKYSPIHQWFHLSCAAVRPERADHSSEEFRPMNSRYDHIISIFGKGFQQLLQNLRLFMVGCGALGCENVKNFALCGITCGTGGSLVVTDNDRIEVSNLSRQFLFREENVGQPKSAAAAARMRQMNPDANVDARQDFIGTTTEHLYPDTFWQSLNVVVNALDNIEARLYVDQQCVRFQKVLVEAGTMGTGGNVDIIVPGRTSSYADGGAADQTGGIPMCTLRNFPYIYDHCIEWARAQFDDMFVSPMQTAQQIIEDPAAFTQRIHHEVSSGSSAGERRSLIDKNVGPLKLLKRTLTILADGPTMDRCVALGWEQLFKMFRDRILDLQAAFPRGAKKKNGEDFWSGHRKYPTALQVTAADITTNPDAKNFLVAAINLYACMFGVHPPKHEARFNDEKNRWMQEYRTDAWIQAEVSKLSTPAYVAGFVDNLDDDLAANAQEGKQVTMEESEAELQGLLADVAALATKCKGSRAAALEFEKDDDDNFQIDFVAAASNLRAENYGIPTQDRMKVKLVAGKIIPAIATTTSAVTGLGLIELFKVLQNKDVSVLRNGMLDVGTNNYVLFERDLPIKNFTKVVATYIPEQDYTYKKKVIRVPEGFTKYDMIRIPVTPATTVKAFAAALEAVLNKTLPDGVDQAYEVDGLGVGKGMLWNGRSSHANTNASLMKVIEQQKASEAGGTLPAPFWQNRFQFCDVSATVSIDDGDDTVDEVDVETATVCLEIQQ
# [3] = biological target: AMP-activated protein kinase, AMPK (Homo sapiens) (UniProt P54646+O43741+P54619+Q9UGJ0+Q9Y478+Q13131+Q9UGI9); test: AMP-dependent Kinase enzyme assay. An in vitro enzyme assay that detects ADP turnover that is directly proportional to AMPK activity. This uses naive AMPK that is activated during the assay with MK-8722; format: functional; conditions: 30 µM
# [4] = biological target: Sialic acid-binding Ig-like lectin 9 (Homo sapiens) (UniProt Q9Y336); test: Hs-Siglec9 ALPHAscreen SOP 20170721; conditions: 10 µM
# [5] = system: Trypanosoma cruzi; test: Trypanosoma cruzi phosphomannomutase and mannose-1-phosphate guanylyltransferase assay; format: functional; conditions: 10 µM
# [6] = biological target: T2, Arginase-2, mitochondrial (Homo sapiens) (UniProt P78540); test: in vitro enzyme assay to detect the production of urea directly proportional to the activity of Arginase II; format: functional; conditions: 33.3 µM; note: in the data most compounds retested in dose-response had high values
# T2 sequence (whole entry): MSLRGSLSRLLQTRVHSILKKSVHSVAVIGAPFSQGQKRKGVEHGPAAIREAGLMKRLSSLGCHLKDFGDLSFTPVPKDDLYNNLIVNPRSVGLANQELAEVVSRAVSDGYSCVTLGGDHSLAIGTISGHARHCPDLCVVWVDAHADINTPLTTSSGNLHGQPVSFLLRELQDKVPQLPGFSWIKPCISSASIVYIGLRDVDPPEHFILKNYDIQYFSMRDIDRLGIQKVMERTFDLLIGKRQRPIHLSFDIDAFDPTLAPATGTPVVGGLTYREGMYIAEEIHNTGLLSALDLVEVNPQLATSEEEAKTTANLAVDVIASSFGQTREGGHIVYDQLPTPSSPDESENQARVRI
# [7] = biological target: T3, Proteasome subunit beta (Trypanosoma cruzi) (UniProt O96673); test: Trypanosoma cruzi proteasome chymotrypsin-like activity (TcProtChymo) assay.; note: in the data most compounds retested in dose-response had high values; format: functional; conditions: 9.37 µM
# T3 sequence (whole entry): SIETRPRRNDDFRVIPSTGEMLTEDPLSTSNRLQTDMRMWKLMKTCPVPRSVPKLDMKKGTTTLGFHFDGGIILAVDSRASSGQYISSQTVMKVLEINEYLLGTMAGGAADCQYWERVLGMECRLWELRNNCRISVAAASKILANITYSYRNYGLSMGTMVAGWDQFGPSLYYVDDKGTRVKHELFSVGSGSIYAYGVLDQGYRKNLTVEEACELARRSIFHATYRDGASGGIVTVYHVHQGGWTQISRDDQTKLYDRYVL
# [8] = organism: Homo sapiens; test: To identify inhibition of the IFN signalling (Jak-Stat) pathway via expression of an eGFP reporter gene under the control of an IFN-stimulated response element (ISRE) containing MxA promoter.; format: functional; conditions: 30 µM
# [9] = biological target: T4, Tyrosyl-tRNA synthetase, putative (Trypanosoma cruzi (strain CL Brener)) (UniProt Q4DSP6); test: Trypanosoma cruzi tyrosyl tRNA synthetase (TcYRS) _High Tyrosine SOP; format: functional; conditions: 30 µM; note: in the data most compounds retested in dose-response had high values
# T4 sequence (whole entry): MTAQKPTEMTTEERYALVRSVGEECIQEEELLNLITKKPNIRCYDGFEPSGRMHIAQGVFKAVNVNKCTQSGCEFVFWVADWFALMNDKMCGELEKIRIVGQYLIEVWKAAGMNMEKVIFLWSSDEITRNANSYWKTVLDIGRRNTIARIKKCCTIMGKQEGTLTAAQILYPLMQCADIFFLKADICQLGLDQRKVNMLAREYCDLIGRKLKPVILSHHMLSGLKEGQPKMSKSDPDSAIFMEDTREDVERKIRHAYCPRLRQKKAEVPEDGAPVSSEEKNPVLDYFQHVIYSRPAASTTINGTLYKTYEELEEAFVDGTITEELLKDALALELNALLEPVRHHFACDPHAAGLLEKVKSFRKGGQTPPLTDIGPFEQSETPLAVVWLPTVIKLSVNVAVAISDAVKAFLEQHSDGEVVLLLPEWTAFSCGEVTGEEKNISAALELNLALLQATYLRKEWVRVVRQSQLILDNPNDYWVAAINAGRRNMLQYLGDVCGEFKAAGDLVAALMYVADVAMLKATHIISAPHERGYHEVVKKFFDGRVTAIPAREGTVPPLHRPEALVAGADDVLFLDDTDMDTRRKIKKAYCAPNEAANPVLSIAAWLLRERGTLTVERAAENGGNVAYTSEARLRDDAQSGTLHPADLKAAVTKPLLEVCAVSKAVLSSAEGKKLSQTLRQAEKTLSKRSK
# [10] = biological target: T4, Tyrosyl-tRNA synthetase, putative (Trypanosoma cruzi (strain CL Brener)); test: Trypanosoma cruzi tyrosyl tRNA synthetase (TcYRS) SOP; format: functional; conditions: 30 µM
# [11] = biological target: Chromo domain-containing protein 1 (Saccharomyces cerevisiae (strain ATCC 204508 / S288c) (Baker's yeast)) (UniProt P32657); test: ScCHD-1 Enzyme Inhibition Assay; format: functional; conditions: 30 µM; note: in the data most compounds retested in dose-response had high values
# Chain of Chromo domain-containing protein 1 (Saccharomyces cerevisiae (strain ATCC 204508 / S288c) (Baker's yeast)) (P32657 whole entry, the tested form may be a part): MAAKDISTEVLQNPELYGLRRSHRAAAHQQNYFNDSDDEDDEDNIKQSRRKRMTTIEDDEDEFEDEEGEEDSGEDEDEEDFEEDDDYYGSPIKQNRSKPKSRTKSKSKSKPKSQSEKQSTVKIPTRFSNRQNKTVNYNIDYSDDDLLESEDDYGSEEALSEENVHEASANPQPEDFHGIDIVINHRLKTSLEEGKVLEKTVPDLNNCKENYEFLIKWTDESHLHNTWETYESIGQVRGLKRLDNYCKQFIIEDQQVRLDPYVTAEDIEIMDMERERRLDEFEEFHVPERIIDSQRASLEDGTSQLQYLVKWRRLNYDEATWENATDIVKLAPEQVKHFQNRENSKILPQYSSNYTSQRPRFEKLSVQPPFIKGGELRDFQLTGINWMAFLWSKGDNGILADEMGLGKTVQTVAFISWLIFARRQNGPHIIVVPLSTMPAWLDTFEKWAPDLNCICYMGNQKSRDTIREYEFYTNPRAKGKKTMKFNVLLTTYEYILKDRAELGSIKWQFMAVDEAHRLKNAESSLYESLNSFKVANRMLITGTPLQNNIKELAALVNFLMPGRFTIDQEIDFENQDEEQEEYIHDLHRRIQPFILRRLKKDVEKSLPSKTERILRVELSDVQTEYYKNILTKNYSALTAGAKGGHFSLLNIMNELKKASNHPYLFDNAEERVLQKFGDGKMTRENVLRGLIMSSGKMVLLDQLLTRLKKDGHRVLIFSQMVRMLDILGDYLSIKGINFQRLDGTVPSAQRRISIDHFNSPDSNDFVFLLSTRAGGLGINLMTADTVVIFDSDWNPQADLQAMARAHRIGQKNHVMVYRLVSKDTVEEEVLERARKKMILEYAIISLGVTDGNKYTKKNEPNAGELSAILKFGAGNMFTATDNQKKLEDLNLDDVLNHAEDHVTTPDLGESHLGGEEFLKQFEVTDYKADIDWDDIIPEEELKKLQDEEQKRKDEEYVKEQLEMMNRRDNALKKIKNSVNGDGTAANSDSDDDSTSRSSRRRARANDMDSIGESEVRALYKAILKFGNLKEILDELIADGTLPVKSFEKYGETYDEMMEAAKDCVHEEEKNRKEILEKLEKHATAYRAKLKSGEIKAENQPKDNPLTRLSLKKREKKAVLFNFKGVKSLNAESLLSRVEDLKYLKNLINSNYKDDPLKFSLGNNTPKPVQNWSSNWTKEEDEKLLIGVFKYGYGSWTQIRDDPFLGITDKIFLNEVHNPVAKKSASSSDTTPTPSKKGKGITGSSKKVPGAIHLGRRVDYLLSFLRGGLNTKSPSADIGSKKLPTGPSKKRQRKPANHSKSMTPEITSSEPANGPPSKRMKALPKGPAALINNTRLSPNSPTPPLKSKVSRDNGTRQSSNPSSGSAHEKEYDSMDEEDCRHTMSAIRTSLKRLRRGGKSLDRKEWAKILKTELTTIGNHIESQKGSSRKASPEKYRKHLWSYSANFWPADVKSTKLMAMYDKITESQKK
# Chain of Sialic acid-binding Ig-like lectin 9 (Homo sapiens) (Q9Y336 whole entry): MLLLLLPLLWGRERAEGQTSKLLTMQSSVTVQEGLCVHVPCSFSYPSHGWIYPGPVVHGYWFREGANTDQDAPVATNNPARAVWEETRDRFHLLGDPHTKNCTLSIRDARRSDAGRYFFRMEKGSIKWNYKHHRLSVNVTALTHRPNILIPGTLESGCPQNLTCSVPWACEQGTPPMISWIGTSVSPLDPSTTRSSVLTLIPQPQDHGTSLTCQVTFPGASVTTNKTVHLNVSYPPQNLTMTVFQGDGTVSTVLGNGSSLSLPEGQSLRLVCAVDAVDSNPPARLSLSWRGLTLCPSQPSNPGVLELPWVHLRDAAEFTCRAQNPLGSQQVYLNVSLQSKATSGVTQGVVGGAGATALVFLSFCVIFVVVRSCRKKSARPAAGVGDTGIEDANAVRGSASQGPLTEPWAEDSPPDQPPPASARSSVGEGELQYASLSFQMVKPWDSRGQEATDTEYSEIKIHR
# Chain of Protein translocase subunit SecA (Escherichia coli (strain K12)) (P10408 whole entry): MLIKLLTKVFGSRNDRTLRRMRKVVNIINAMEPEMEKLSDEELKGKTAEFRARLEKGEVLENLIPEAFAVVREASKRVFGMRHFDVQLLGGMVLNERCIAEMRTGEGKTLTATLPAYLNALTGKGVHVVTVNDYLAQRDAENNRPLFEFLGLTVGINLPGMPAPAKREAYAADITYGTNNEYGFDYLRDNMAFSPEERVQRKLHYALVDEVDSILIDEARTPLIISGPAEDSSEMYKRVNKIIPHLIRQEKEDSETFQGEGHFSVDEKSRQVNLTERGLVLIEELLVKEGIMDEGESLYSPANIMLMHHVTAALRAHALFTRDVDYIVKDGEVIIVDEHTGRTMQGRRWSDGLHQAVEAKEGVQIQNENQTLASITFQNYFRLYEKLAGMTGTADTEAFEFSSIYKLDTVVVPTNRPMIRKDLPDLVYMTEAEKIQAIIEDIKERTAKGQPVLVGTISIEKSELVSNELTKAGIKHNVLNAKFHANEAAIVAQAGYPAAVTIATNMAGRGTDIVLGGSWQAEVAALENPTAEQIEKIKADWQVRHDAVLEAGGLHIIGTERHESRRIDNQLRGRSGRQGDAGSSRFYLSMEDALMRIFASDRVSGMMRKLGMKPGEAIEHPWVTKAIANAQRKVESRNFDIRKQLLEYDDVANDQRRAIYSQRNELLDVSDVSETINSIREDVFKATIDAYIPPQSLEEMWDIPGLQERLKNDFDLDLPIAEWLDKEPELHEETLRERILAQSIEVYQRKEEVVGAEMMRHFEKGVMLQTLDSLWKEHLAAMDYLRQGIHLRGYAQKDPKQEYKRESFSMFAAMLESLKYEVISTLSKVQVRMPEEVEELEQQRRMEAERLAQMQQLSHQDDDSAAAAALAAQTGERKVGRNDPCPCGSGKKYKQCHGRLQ
Structure (SMILES),Percent Effect [1] [%],Percent Effect [2] [%],Percent Effect [3] [%],Percent Effect [4] [%],Percent Effect [5] [%],Percent Effect [6] [%],Percent Effect [7] [%],Percent Effect [8] [%],Percent Effect [9] [%],Percent Effect [10] [%],Percent Effect [11] [%]
O=C(Cc1ccccn1)N1CCc2nc(-c3cnccn3)nc(O)c2C1,-2.77,12.2,8.84,-3.28,0.593,3.48,12.6,9.22,4.3,9.09,-9.74
Cc1cc(CN2Cc3ccccc3CC2c2nnc(C)o2)on1 (stereo unspecified),-3.58,2.6,6.16,3.48,2.25,4.84,0.728,-4.28,6.67,9.41,-13.4
Cc1n[nH]c(C2CN(C(=O)c3ccnc(C4CC4)n3)CCO2)n1 (stereo unspecified),-1.78,10.4,5.44,10.3,-0.0979,5.26,9.78,-6.73,5.71,-23.5,-12.2
O=C(Nc1cc(F)ccc1OCC1CCCO1)c1ccccn1 (stereo unspecified),-2.56,2.6,23.7,12.2,3.04,3.16,0.242,2.47,2.86,9.41,-15.1
CC(C)c1n[nH]c(C(=O)Nc2ccnn2C(C)C)c1Br,-9.82,12.7,-6.58,19.3,8.4,-6.84,9.42,39.4,7.39,13.9,-9.92
COc1ccc(C2CC(=O)Oc3cc(C)[nH]c(=O)c32)cc1 (stereo unspecified),-5.52,6.67,5.42,2.83,4.13,-0.528,11.1,3.33,2.12,5.13,-1.69
Cc1nn(C)c(C)c1NC(=O)CN1CCc2c(nc(C3CC3)n2C)C1,0.84,-5.41,0.981,13.1,6.76,-5.71,4.14,1.97,-0.529,7.32,-8.76
CC(NC(=O)NCCCn1ccnc1)c1ccc2c(c1)OCCCO2 (stereo unspecified),-3.41,2.7,-7.49,-2.67,-8.08,5.36,-0.539,12.7,1.98,1.22,2.18
COc1ncc(-c2nccn2CCN(C)C)cn1,-3.87,-2.7,-2.61,1.15,-0.965,-3.81,20.9,2.02,-2.65,2.44,-3.6
Cc1ccc(CN2CCc3ncnc(-c4ccc(F)cc4)c3CC2)o1,-0.438,5.33,3.65,4.4,-1.93,-50.4,12.5,-0.337,1.04,12.5,-9.77
COc1ccc(-n2nnc(C(=O)NC(C)C)c2C2CC2)cc1,-1.4,1.39,-9.18,9.95,4.96,15,4.21,9.68,0,0,-0.372
COc1ccc(NC(=O)Cn2nc(C)ccc2=O)cc1OC,-3.84,-1.33,2.94,4.69,-0.786,-5.46,7.39,-3.33,3.17,5.13,0.459
Cc1cc(CN2CCN(c3nn4cc(C)nc4s3)CC2)on1,-0.836,16.5,4.65,3,-0.923,0.215,20.4,6.94,7.29,15.2,-20.7
COC1CCCN(C(=O)Nc2nc(C)n(C)n2)C1 (stereo unspecified),-4.33,8,-6.08,5.49,1.27,1.56,11.2,14.3,6.01,6.17,-6.37
COc1cccc(CNC(=O)N2CCN(Cc3cc(C)on3)CC2)c1,-1.41,15.2,-1.11,-7.32,-6.33,0.38,1.39,25.8,5.42,11.4,-5.16
COc1ccc(CNC(=O)NC2CCC(O)CC2)c(C(F)(F)F)c1 (stereo unspecified),-1.24,-9.72,-2.59,-9.45,-4.57,1.32,14,-1.15,3.16,2.56,-2.64
